In all, about 1,200 compounds went through this assay and about 210 (18%) were called active. This excerpt belongs to a sample that is enriched for actives. Unmarked numbers belong to inactive results. Cut-off read from the data, not from the text of the source: active = inhibition above about 30%; inactive = the rest.

A short description of this experiment: fluorescence readout artefact check – biochemical, HTRF, uHTS, artefact control for SUMOylation inhibitor project, confirmation (AID 2069). Conditions: HTRF interference counterscreen, at 35 µM, active compounds read high.
The inhibition is the relative decrease from the control value, in per cent. On to `COCCNC(=O)c1c(N)n(CCC(C)C)c2nc3ccccc3nc12`, for which the inhibition was 34.7% (active).

Take `CCN(CC)c1ccc([N+](=O)[O-])c2cccnc12`: the inhibition was -11.9%.

For `CCC(C)NC(=O)c1c(N)n(CC2CCCO2)c2nc3ccccc3nc12` (stereo unspecified), the inhibition is 32.5% (active).

Regarding `CCC(C)NC(=O)c1c(N)n(Cc2ccc3c(c2)OCO3)c2nc3ccccc3nc12` (stereo unspecified), the inhibition is 24.4%.

Turning to `COCCCn1c(N)c(C(=O)NCc2ccco2)c2nc3ccccc3nc21`, the inhibition was 34.1% (active).

Turning to `CC(C)CCn1c(N)c(C(=O)NCc2cccs2)c2nc3ccccc3nc21`, the inhibition is 15.4%.

As for `O=C1NC(=O)N(Cc2ccco2)C(=O)/C1=C\c1cccn1CCOc1ccc(Cl)cc1`, the inhibition was -5.15%.

Regarding `CCCCn1c(NS(=O)(=O)c2ccc(C)cc2)c(C(=O)OCC)c2nc3ccccc3nc21`, the inhibition was 58% (active).

Consider `COCCCn1c(N)c(C(=O)NCCC(C)C)c2nc3ccccc3nc21`, for which the inhibition is 24.1%.

`CCOCCCn1c(N)c(C(=O)Nc2sc3c(c2C(=O)OC)CCCC3)c2nc3ccccc3nc21`: the inhibition is -2.4%.

Regarding `Cc1ccsc1C(=O)C1CCCN(Cc2ccc(-n3cccn3)cc2)C1` (stereo unspecified), the inhibition is 30.6% (active).

Regarding `c1ccc2c(NC3=NCCS3)cccc2c1`, the inhibition is -3.5%.

Regarding `COCCCn1c(N)c(C(=O)Nc2ccccc2)c2nc3ccccc3nc21`, the inhibition is 7.4%.

As for `COc1cc(C(c2c(C)[nH]n(-c3ccccc3)c2=O)c2c(C)[nH]n(-c3ccccc3)c2=O)cc(OC)c1OC`, the inhibition is 3.8%.

As to `COc1ccc(Cc2nccc3cc(OC)c(OC)cc23)cc1OC`, the inhibition is -2.9%.

Turning to `CCC(C)NC(=O)c1c(N)n(CCCOC)c2nc3ccccc3nc12` (stereo unspecified), the inhibition is 36.5% (active).

Take `O=C1NC(=O)N(Cc2ccco2)C(=O)/C1=C/c1ccc(-c2cccc([N+](=O)[O-])c2)o1`: the inhibition was 14.7%.

On to `CC(C)CCNC(=O)c1c(N)n(Cc2ccc3c(c2)OCO3)c2nc3ccccc3nc12`, for which the inhibition was 19.7%.

Turning to `O=C(N/N=C/c1c(O)n(Cc2ccco2)c(=O)[nH]c1=O)c1ccccc1O`, the inhibition is 22.9%.

On to `CCCNC(=O)c1c(N)n(CC2CCCO2)c2nc3ccccc3nc12` (stereo unspecified), for which the inhibition was 42% (active).

For `N#C/C(=C(/O)c1ccc(S(=O)(=O)N(CCCl)CCCl)cc1)c1nc2ccccc2[nH]1`, the inhibition is 28.4%.

Regarding `Cc1ccccc1-n1c(O)c(/C=N/NC(=O)c2ccccc2O)c(=O)[nH]c1=S`, the inhibition is 3.4%.

For `Cn1c(O)c(/C=C2\N=c3ccccc3=C2CCNC(=S)NC2CC2)c(=O)n(C)c1=O`, the inhibition was 13.3%.

As to `O=c1[nH]c(O)c(/C=C2\C=Nc3ccc(OCc4ccccc4)cc32)c(=O)[nH]1`, the inhibition was 8.25%.

As to `Nc1c(C(=O)NC2CCCC2)c2nc3ccccc3nc2n1CC1CCCO1` (stereo unspecified), the inhibition is 27.9%.

Take `CN1CCN(c2ccc3nccnc3c2)CC1`: the inhibition is 40.9% (active).

As for `CCCCNC(=O)c1c(N)n(CCCOC)c2nc3ccccc3nc12`, the inhibition is 30.9% (active).

For `Nc1c(C(=O)NCCCc2ccccc2)c2nc3ccccc3nc2n1Cc1cccs1`, the inhibition is 8%.

In the case of `COCCNC(=O)c1c(NC(=O)c2ccco2)n(Cc2ccccc2)c2nc3ccccc3nc12`, the inhibition was 17.8%.

In the case of `O=C(O)c1cccc2c1NC(c1cccc([N+](=O)[O-])c1)C1CC(Sc3ccccc3[N+](=O)[O-])C(Cl)C21` (stereo unspecified), the inhibition is 26.1%.

Turning to `Cc1c(CC(=O)N2C[C@H]3C[C@@H](C2)c2cccc(=O)n2C3)c(=O)oc2c(C)c(O)ccc12`, the inhibition was 50.5% (active).

In the case of `CCCCn1c(NC(=O)c2ccco2)c(C(=O)OCC)c2nc3ccccc3nc21`, the inhibition was 22.1%.

As for `CC(C)CCNC(=O)c1c(N)n(CC2CCCO2)c2nc3ccccc3nc12` (stereo unspecified), the inhibition is 30.4% (active).

Regarding `CCCCn1c(N)c(C(=O)OCC2CCCO2)c2nc3ccccc3nc21` (stereo unspecified), the inhibition was 28.1%.

Regarding `CCCCCn1c(N)c(C(=O)NCc2cccs2)c2nc3ccccc3nc21`, the inhibition is 12.7%.

Turning to `CCCNC(=O)c1c(N)n(Cc2ccc3c(c2)OCO3)c2nc3ccccc3nc12`, the inhibition was 9.15%.

With `Cc1cc(/C=C2\C(=O)NC(=O)N(Cc3ccccc3)C2=O)c(C)n1-c1ccc(Cl)c(C(=O)O)c1`, the inhibition was 34.7% (active).

Take `O=C(O)CC1OCC=C2CN3CCC45C6=CC(=O)C(=O)C([N+](=O)[O-])=C6NC4C1C2CC35` (stereo unspecified): the inhibition was 60.8% (active).

As for `O=C(O)CCn1cc(C=C2C(=O)NC(=O)NC2=O)c(-c2ccc(Br)cc2)n1`, the inhibition is -3.4%.

For the molecule `CCCCn1c(N)c(C(=O)OCCOC)c2nc3ccccc3nc21`, the inhibition is 28.8%.

For the molecule `CN1CCc2nc3sc(C#N)c(N)c3c(-c3cccs3)c2C1`, the inhibition is 14.3%.

Take `CC(=O)c1ccc2c(c1)C1C(Cl)C(Sc3ccccc3[N+](=O)[O-])CC1C(C(=O)O)N2` (stereo unspecified): the inhibition was 5.25%.

`CN1C[C@H](CO)C=C2c3cccc4[nH]cc(c34)C[C@H]21`: the inhibition was 36.9% (active).

Take `O=C(O)c1ccc2c(c1)C1C(Cl)C(Sc3ccccc3[N+](=O)[O-])CC1C(c1cccc([N+](=O)[O-])c1)N2` (stereo unspecified): the inhibition was -6.5%.

Consider `O=c1[nH]c(O)c(/C=C2/C=CC(c3cc(Cl)ccc3Cl)=N2)c(=O)[nH]1`, for which the inhibition is 18.3%.

Take `COc1cc(Cn2c(N)c(C(=O)NCc3ccco3)c3nc4ccccc4nc32)cc(OC)c1OC`: the inhibition was 11.6%.

For `COc1ccc(Cn2c(N)c(C(=O)NCc3ccco3)c3nc4ccccc4nc32)cc1`, the inhibition was 11.2%.

Take `CN1CCN(c2ccc(S(C)(=O)=O)cc2[N+](=O)[O-])CC1`: the inhibition is -0.45%.

Consider `CC(C)OCCCNC(=O)c1c(N)n(CC2CCCO2)c2nc3ccccc3nc12` (stereo unspecified), for which the inhibition was 51.1% (active).

Turning to `COc1ccc(OC)c(N2C(=O)NC(=O)/C(=C/c3ccc([N+](=O)[O-])s3)C2=O)c1`, the inhibition is -8.75%.

For the molecule `CCOC(=O)c1c(NC(=O)c2c(N)n(CCCOC)c3nc4ccccc4nc23)sc2c1CCCC2`, the inhibition is -0.35%.

Take `CN1CCC2(CC1)C(C#N)=C(N)NC(S)=C2C#N`: the inhibition was 76.5% (active).

Consider `CC(C)CNC(=O)c1c(N)n(Cc2ccc3c(c2)OCO3)c2nc3ccccc3nc12`, for which the inhibition was 15.9%.

Consider `CC(=O)c1ccc2c(c1)C1C(Cl)C(Sc3ccccc3[N+](=O)[O-])CC1C(c1ccccc1[N+](=O)[O-])N2` (stereo unspecified), for which the inhibition was -3.55%.

On to `CCCCn1c(NS(=O)(=O)c2ccccc2)c(C(=O)OCC)c2nc3ccccc3nc21`, for which the inhibition is 70.9% (active).

As for `O=C(c1cccn2c(=O)c3ccc(Cl)cc3nc12)N1CCC2(CC1)OCCO2`, the inhibition is 48.9% (active).

Take `Cc1[nH]n(-c2ccccc2)c(=O)c1C(c1ccc([N+](=O)[O-])cc1)c1c(C)[nH]n(-c2ccccc2)c1=O`: the inhibition was -5.95%.

With `CCCCn1c(N)c(C(=O)NCc2cccs2)c2nc3ccccc3nc21`, the inhibition is 9.9%.

Consider `O=C1NC(=S)NC(=O)C1=Cc1cccn1-c1ccc(O)cc1`, for which the inhibition is 21.8%.

In the case of `CC(C)[C@H]1C(=O)N2CCC[C@H]2[C@]2(O)O[C@](NC(=O)[C@@H]3C=C4c5cccc6[nH]cc(c56)C[C@H]4N(C)C3)(C(C)C)C(=O)N12`, the inhibition is 12.3%.

For the molecule `COCCCn1c(N)c(C(=O)OCCOC)c2nc3ccccc3nc21`, the inhibition was 29.9%.

The values are drawn from PubChem BioAssay AID2069 (Sanford-Burnham Center for Chemical Genomics, 2009).
